Bioassay records from PubChem BioAssay.
Hits are enriched below; roughly 3.8% of the tested compounds scored in any of these assays.
TrxR1 substrate: qHTS Assay for Substrates of Mammalian Selenoprotein Thioredoxin Reductase 1 (TrxR1): qHTS. Thioredoxin reductase 1, cytoplasmic (Rattus norvegicus), O89049. purified TrxR1 substrate turnover, NADPH consumption readout. Potency, µM (highest dose often 114 µM), for inactives: top-dose activity change, negative = substrate turnover. 0.01% of 390,000 active. AID 588456, 2011; note: nearly all actives have a fitted effect of over 50% in size
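Rat TrxR1, dispensed at 90 nM, was prereduced with 400 uM NADPH (final) for 5 min at ~22 deg C, then incubated with compound 15 min before 400 uM selenite. A first-read NADPH fluorescence drop versus no-compound background flagged substrates.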
TrxR1 inh: qHTS Assay for Inhibitors of Mammalian Selenoprotein Thioredoxin Reductase 1 (TrxR1): qHTS; Potency, µM (highest dose often 114 µM), for the others: at the top dose activity change, negative = inhibition, actives largely listed as inhibitors; recombinant rTrxR1, NADPH fluorescence consumption, selenite substrate; 1% of 390,000 active; note: nearly all actives have a fitted effect of over 65% in size
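Rat TrxR1 (90 nM in the dispensed reagent) was pre-reduced with 400 uM NADPH for 5 min at room temperature, then incubated with compound for 15 min. After 400 uM selenite was added, NADPH fluorescence (Ex 340/Em 450 nm) was followed for 8 min.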
GLS inhibitor: qHTS for Inhibitors of Glutaminase (GLS). 0.21% of 410,000 active. Potency, µM (doses to about 45.5 µM), inactives show top-dose activity change, negative = inhibition, actives largely listed as inhibitors. GLS enzymatic activity, qHTS titration. AID 624170, 2012
Target sequence (O94925 whole entry, looked up): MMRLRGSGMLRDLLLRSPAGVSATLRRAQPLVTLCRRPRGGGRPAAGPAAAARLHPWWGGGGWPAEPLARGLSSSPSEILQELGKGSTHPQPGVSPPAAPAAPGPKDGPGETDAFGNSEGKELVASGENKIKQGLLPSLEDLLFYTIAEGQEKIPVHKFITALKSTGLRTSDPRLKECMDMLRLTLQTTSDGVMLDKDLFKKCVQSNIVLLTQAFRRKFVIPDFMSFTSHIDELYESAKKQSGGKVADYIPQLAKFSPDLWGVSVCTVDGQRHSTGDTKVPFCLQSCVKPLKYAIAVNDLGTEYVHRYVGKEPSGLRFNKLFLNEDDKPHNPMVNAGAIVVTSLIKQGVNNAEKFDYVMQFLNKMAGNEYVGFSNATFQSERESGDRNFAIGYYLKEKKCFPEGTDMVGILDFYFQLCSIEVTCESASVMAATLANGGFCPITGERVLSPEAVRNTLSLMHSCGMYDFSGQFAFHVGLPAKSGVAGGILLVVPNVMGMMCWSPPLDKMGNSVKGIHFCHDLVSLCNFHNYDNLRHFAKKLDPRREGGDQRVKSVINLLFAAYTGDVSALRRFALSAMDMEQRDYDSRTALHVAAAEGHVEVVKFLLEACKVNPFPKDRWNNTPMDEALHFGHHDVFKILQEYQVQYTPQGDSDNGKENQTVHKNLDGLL
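Human kidney-isoform GLS in 45 mM KH2PO4 pH 8.2, 0.02% Tween-20, with compound, started with 1mM L-Glutamine (added stock). Glutamate oxidase/HRP/Amplex red coupled fluorescence read at start and after 30 min at RT.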
KAT2A inh: qHTS Assay for Inhibitors of GCN5L2. Histone acetyltransferase KAT2A (Homo sapiens), Q92830. Potency, µM (titrated, usually from 58.9 µM), inactives show top-dose activity change, negative = inhibition, most hits filed as inhibitors. GCN5L2 HAT assay, ThioGlo1 CoA-SH fluorescence. 0.21% of 390,000 active
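GCN5L2 (20nM final) in 50mM HEPES, 0.1mM EDTA pH 7.5, 0.01% Tween-20 was preincubated 15 min at room temperature with compound, then given ThioGlo1 (50uM), H3(1-25) peptide (75uM) and acetyl-CoA (70uM); CoA-thiol fluorescence (Ex340/Em540) was read at 0 and 20 min.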
Sfp inh: qHTS Assay for Inhibitors of Bacillus subtilis Sfp phosphopantetheinyl transferase (PPTase); AID 1490, 2009; Biochemical Sfp PPTase activity, qHTS; 3.5% of 310,000 active; Potency, µM, for inactives: largest response in the series, negative = inhibition, hits mostly inhibitors; 4'-phosphopantetheinyl transferase ffp (Bacillus subtilis), Q9F4F7;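 note: the enzyme is Sfp with the accession as filed and its product quenches rhodamine fluorescence; 0% = enzyme reaction without inhibitor and -100% = no enzyme wells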
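Sfp 15 nM + cpd, 15 min RT; start w/ rhodamine-CoA 5 uM, BHQ-2-YbbR 12.5 uM (final); 50 mM Hepes pH 7.6, 10 mM MgCl2, 0.01% NP-40, 0.01% BSA; read 525/598 nm at 0 and 30 min.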
VDR inhibitor: Inhibitors of the vitamin D receptor (VDR): qHTS | Vitamin D3 receptor (Homo sapiens), P11473 | VDR-SRC2-3 peptide fluorescence polarization, 2 h | Potency, µM, inactives show max response, negative = inhibition, most hits filed as inhibitors | 0.93% of 400,000 active | AID 504847, 2011
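Reagent solutions, kept cold and dark, are dispensed first; compounds are then pinned in at 23 nl, plates briefly spun, and incubated 2 h at ambient temperature. Inhibition of VDR–SRC2-3 peptide binding is read by fluorescence polarization.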
* marks the source's active call; other numbers are inactive results; ? = inconclusive; · = not tested or not shown; [ ] = dose if it differs, or a comment. Calls come from the whole dose curve; as a rule, active = well fitted curve in the direction sought with a large enough effect; inconclusive = small, poorly fitted or top-dose-only effect, or another doubt; inactive = no such curve, though single readings can be large; an effect the other way counts as inactive or inconclusive. Unless noted, % is set by controls: 0 for no effect and ±100 for the full control effect; potency is the fitted concentration of half-maximal effect.

SMILES | TrxR1 substrate | TrxR1 inh | GLS inhibitor | KAT2A inh | Sfp inh | VDR inhibitor
Cc1ccc2nc(SCC(=O)N3CCN(C(=O)c4ccco4)CC3)[nH]c2c1 | -5% | ? | -7% | 21% | 7% | -4%
CC1CCCC(C)N1C(=O)COc1ccc(-c2nnco2)cc1 (stereo not drawn) | -5% | -12% | 5% | 1% | 3% | 10%
Cc1ccc(-c2nc3ccc(NS(=O)(=O)c4ccccc4)cc3[nH]2)o1 | -9% | ? | -2% | -15% | 35µM* | 12%
O=[N+]([O-])c1ccccc1CN1CCN(Cc2ccc3ccccc3c2)CC1 | 3% | 25% | 7% | -3% | ? | -16%
c1cc(-c2cnc3cccnn23)c2cccnc2c1 | · | · | -8% | · | · | ·
CC(=O)Nc1cccc(NC(=S)Nc2ccc(F)cc2F)c1 | 3%[57.1 µM] | -9%[57.1 µM] | 19% | 1% | 40µM* | -6%
CCC(C)(C)n1nnnc1C(c1ccc2ncccc2c1)N1CCN(c2ccc(O)cc2)CC1 (stereo not drawn) | 2% | 15% | ? | -9% | 20µM* | -9%
CN(C)c1ccnc2sc(C(=O)c3ccc(Br)cc3)c(N)c12 | 10%[57.1 µM] | 13%[57.1 µM] | -6% | 1% | -30% | 4%
CN(C(=O)CSc1nnc2[nH]c(=O)cc(-c3ccccc3)n12)c1ccccc1 | 13%[57.1 µM] | 6%[57.1 µM] | 1% | -21% | · | 16%
CCS(=O)(=O)N1N=C(c2ccc(NS(C)(=O)=O)cc2)CC1c1ccccc1 (stereo not drawn) | 126% | ? | 20% | -7% | -2% | -7%
CC(C)C(=O)N1CCN(c2ccccc2NC(=O)c2cccc3ccccc23)CC1 | -11% | -12% | 13% | -12% | -9% | 0%
COc1cccc(CNC(=O)c2ccc3c(c2)N(C)CCS3)c1OC | 81%[57.1 µM] | 37%[57.1 µM] | 15% | ? | 8% | -4%
c1ccc(N2CCN(c3nc(NCc4ccco4)c4ccccc4n3)CC2)cc1 | 4% | -24% | 4% | -13% | 32µM* | 7%
COc1ccc(-c2ccc([C@H]3[C@@H]4C=CCC[C@@]4(C)C(=O)N3Cc3ccccc3)c(F)c2)cc1OC | 18%[57.1 µM] | 58% | 0% | -13% | 20µM* | -4%
COc1cc(/C=C/[N+](=O)[O-])ccc1OCc1cccc(C(=O)O)c1 | -12% | 32µM* | 18% | -14% | 14µM* | 20µM*
C=CCNC(=S)NNC(=O)C(CCCC)CC(C)(C)O (stereo not drawn) | -7% | -9% | 30% | -2% | 18µM* | 16%
O=c1[nH]c2ccc(NC(=S)Nc3ccc(Cl)cc3Cl)cc2[nH]1 | 2% | ? | 20% | -7% | 4% | -6%
CCN(CC)c1ccc(NC(=O)CN2CCN(CC(=O)Nc3ccc(OC)cc3)CC2)cc1 | 1% | 6% | 71% | -3% | 1% | -1%
CCOC(=O)c1sc2nc3n(c(=O)c2c1C)CCC(C)CC3 (stereo not drawn) | 8% | 0% | -7% | -4% | 22µM* | -17%
N#CCCn1c(=O)c(-c2cccs2)nc2cnc(Nc3ccccc3)nc21 | · | · | · | -2% | -13% | 2%
Cc1ccc(-c2ccc(CCC(=O)O)n2-c2ccc(C(=O)O)cc2)cc1 | 10%[57.1 µM] | ? | -6% | -14% | 56µM* | ?
C[C@@H]1CC[C@]2(O[C@@H](CCO)C[C@@H](O)[C@@H]2O)O1 | 1% | 22% | 12% | 13% | 16% | -18%
COc1ccc2ccccc2c1C1CC(=O)N2CN(C)CSC2=C1C#N (stereo not drawn) | -9% | ? | 29% | 22µM* | 7.9µM* | 25µM*
Cc1cc(NS(=O)(=O)c2ccc(NC(=S)NC(=O)c3ccccc3)cc2)no1 | -19% | 45µM* | 30% | -20% | -7% | -11%
N#CCCn1c(=O)c(-c2cccs2)nc2cnc(Oc3cccc(Cl)c3)nc21 | · | · | · | ? | 4% | 0%
SMILES | TrxR1 substrate | TrxR1 inh | GLS inhibitor | KAT2A inh | Sfp inh | VDR inhibitor
Cc1cc(N)c2cc(NC(=O)Nc3ccc4nc(C)cc(N)c4c3)ccc2n1 | · | · | 2% | · | 7.9µM* | -4%
CCN1CCN(Cc2ccc(NC(=O)c3ccc(C)c(NC(=O)c4nccn4C)c3)cc2C(F)(F)F)CC1 | -1% | 9% | -9% | 3% | 6% | -12%
O=C(C(=O)N1CCN(c2ccccc2F)CC1)c1cn(CC(=O)N2CCOCC2)c2ccccc12 | -5% | 6% | 23% | -3% | 20% | ?
O=C1C(Cl)=C(Nc2ccc(O)cc2)C(=O)c2ccccc21 | 0% | ? | 1.3µM* | 0% | -22% | -16%
Cc1cccc(C2CN(C)CCc3c2cc(O)c(O)c3Cl)c1 (stereo not drawn) | 12%[57.1 µM] | 5%[57.1 µM] | 20% | 2% | · | -1%
Cc1ccc(C)c(/C=C2\N=C(c3ccccc3F)OC2=O)c1 | -2% | -6% | 14% | -20% | -1% | 79µM*
O=C(/C=C/c1ccc([N+](=O)[O-])cc1)c1ccco1 | -1% | -2% | -2% | -3% | 2% | -10%
CN1CCc2nc(SCC(=O)Nc3cccc(F)c3)c(C#N)c(-c3cccs3)c2C1 | 5% | 5µM* | 2% | -7% | 79µM* | ?
C/C(=N\O)C(=O)C(CN1CCCCC1)CN1CCCCC1 | 20%[57.1 µM] | 0.45µM* | 26% | -19% | -10% | -12%
c1coc(-c2nc3ccccc3s2)c1 | 4% | -19% | 0% | · | · | -14%
COc1ccc(C(=O)CSc2nnc(-c3ccco3)n2C)cc1 | -1%[57.1 µM] | ? | 3% | 0% | -8% | -13%
CC(C)=CCCC1(C)C=Cc2c(O)c3c(c(CC=C(C)C)c2O1)OC12C(=CCCC1C(C)(C)O[C@@]2(C/C=C(\C)C(=O)O)C(=O)O)C3=O (stereo partly drawn) | · | · | · | 35µM* | 3% | 45µM*
Cc1cccc(C)c1-n1c(C)cc(/C=C2\NC(=O)NC2=O)c1C | -6% | -12% | -1% | 6% | 13% | -7%
CCOC(=O)c1sc(NC(=O)c2ccc(OC)cc2)nc1C | 2% | -10% | 0% | -8% | 1% | 19%
COc1ccc(C2C(C(=O)c3cccs3)=C(O)C(=O)N2c2nnc(C)s2)cc1OC (stereo not drawn) | 7% | -3% | 7% | 1% | 56µM* | -1%
C/C=C1\COC(C(=O)NCc2cccc(OC)c2OC)(C(F)(F)F)C=C1C=C1CCCCC1 (stereo not drawn) | -3% | 5µM* | 0% | · | 11% | -3%
Cc1ccc2c(c1)C(=C(C#N)C#N)C(=O)N2CCN1CCOCC1 | -2% | ? | 3% | 30% | -8% | 79µM*
